# Results from the supplement of paper PMC12282887.
# ± gives the standard deviation of the averaged measurements.
# Tested on: E. coli BW25113 marRABp lux reporter
# Assay: promoter activity interaction Z-score (Lux/OD deviation from empty-vector control); higher = stronger promoter induction by the compound
# Experimental: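 E. coli BW25113 (wild type or ΔmarA/ΔsoxS/Δrob) carrying pTU175 luxCDABE promoter reporters was grown in LB in 384-well plates at 37°C with each of 94 compounds at 4 two-fold concentrations, in biological duplicates. Luminescence and OD600 were read every 30 min for 12 h and integrated as AUC over 8 h (0-8 h WT, 1-9 h mutants). Lux AUC was divided by OD AUC; the interaction score is the residual of a Huber robust fit of each promoter against the empty-vector control, then Z-transformed per promoter.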
# [1] = 2.6 µg/ml, genetic background: wild type
# [2] = 2.6 µg/ml, genetic background: ΔmarA
# [3] = 2.6 µg/ml, genetic background: Δrob
# [4] = 2.6 µg/ml, genetic background: ΔsoxS
smiles,measurement,setting,value
C[n+]1ccc(-c2cc[n+](C)cc2)cc1 [Paraquat],promoter activity interaction Z-score,"0.64 µg/ml, genetic background: wild type",0.0393 ± 0.059
same,promoter activity interaction Z-score,"0.64 µg/ml, genetic background: ΔmarA",0.259 ± 0.056
same,promoter activity interaction Z-score,"0.64 µg/ml, genetic background: Δrob",0.471 ± 0.061
same,promoter activity interaction Z-score,"0.64 µg/ml, genetic background: ΔsoxS",0.397 ± 0.44
same,promoter activity interaction Z-score,"1.3 µg/ml, genetic background: wild type",0.123 ± 0.012
same,promoter activity interaction Z-score,"1.3 µg/ml, genetic background: ΔmarA",0.332 ± 0.16
same,promoter activity interaction Z-score,"1.3 µg/ml, genetic background: Δrob",0.857 ± 0.029
same,promoter activity interaction Z-score,"1.3 µg/ml, genetic background: ΔsoxS",0.407 ± 0.47
same,promoter activity interaction Z-score,[1],0.508 ± 0.11
same,promoter activity interaction Z-score,[2],0.467 ± 0.19
same,promoter activity interaction Z-score,[3],1.16 ± 0.33
same,promoter activity interaction Z-score,[4],0.215 ± 0.34
same,promoter activity interaction Z-score,"5.1 µg/ml, genetic background: wild type",1.52 ± 0.99
same,promoter activity interaction Z-score,"5.1 µg/ml, genetic background: ΔmarA",1.25 ± 0.44
same,promoter activity interaction Z-score,"5.1 µg/ml, genetic background: Δrob",2.54 ± 0.066
same,promoter activity interaction Z-score,"5.1 µg/ml, genetic background: ΔsoxS",0.698 ± 0.45
CC(=O)N[C@H]1[C@@H](O[C@@H]2O[C@H](CC(O)[C@H]3O[C@@H](n4ccc(=O)[nH]c4=O)[C@H](O)[C@@H]3O)[C@H](O)[C@H](O)[C@H]2NC(=O)/C=C/CC(C)C)O[C@H](CO)[C@@H](N)[C@@H]1O (stereo partly drawn) [Tunicamycin],promoter activity interaction Z-score,[1],-0.437 ± 0.048
same,promoter activity interaction Z-score,[2],-0.39 ± 0.54
same,promoter activity interaction Z-score,[3],-0.2 ± 0.15
same,promoter activity interaction Z-score,[4],-0.379 ± 0.38
same,promoter activity interaction Z-score,"5.3 µg/ml, genetic background: wild type",-0.455 ± 0.15
same,promoter activity interaction Z-score,"5.3 µg/ml, genetic background: ΔmarA",-0.634 ± 0.41
same,promoter activity interaction Z-score,"5.3 µg/ml, genetic background: Δrob",-0.284 ± 0.008
same,promoter activity interaction Z-score,"5.3 µg/ml, genetic background: ΔsoxS",-0.282 ± 0.18
same,promoter activity interaction Z-score,"10.6 µg/ml, genetic background: wild type",-0.326 ± 0.14
same,promoter activity interaction Z-score,"10.6 µg/ml, genetic background: ΔmarA",-0.464 ± 0.54
same,promoter activity interaction Z-score,"10.6 µg/ml, genetic background: Δrob",-0.127 ± 0.2
same,promoter activity interaction Z-score,"10.6 µg/ml, genetic background: ΔsoxS",-0.485 ± 0.34
same,promoter activity interaction Z-score,"21.1 µg/ml, genetic background: wild type",-0.471 ± 0.16
same,promoter activity interaction Z-score,"21.1 µg/ml, genetic background: ΔmarA",-0.634 ± 0.25
same,promoter activity interaction Z-score,"21.1 µg/ml, genetic background: Δrob",-0.663 ± 0.56
same,promoter activity interaction Z-score,"21.1 µg/ml, genetic background: ΔsoxS",-0.645 ± 0.46
C[C@]12CC[C@H]3[C@@H](CCC4=CC(=O)CC[C@@]43C)[C@@H]1CC[C@@H]2O [Testosterone],promoter activity interaction Z-score,"18 µg/ml, genetic background: wild type",-0.549 ± 0.28
same,promoter activity interaction Z-score,"18 µg/ml, genetic background: ΔmarA",-0.238 ± 0.15
same,promoter activity interaction Z-score,"18 µg/ml, genetic background: Δrob",-0.5774 ± 0.0046
same,promoter activity interaction Z-score,"18 µg/ml, genetic background: ΔsoxS",-0.238 ± 0.058
same,promoter activity interaction Z-score,"36.1 µg/ml, genetic background: wild type",-0.712 ± 0.027
same,promoter activity interaction Z-score,"36.1 µg/ml, genetic background: ΔmarA",-0.0596 ± 0.21
same,promoter activity interaction Z-score,"36.1 µg/ml, genetic background: Δrob",-0.24 ± 0.17
same,promoter activity interaction Z-score,"36.1 µg/ml, genetic background: ΔsoxS",-0.368 ± 0.14
same,promoter activity interaction Z-score,"72.1 µg/ml, genetic background: wild type",-0.654 ± 0.22
same,promoter activity interaction Z-score,"72.1 µg/ml, genetic background: ΔmarA",-0.0306 ± 0.33
same,promoter activity interaction Z-score,"72.1 µg/ml, genetic background: Δrob",-0.303 ± 0.014
same,promoter activity interaction Z-score,"72.1 µg/ml, genetic background: ΔsoxS",-0.398 ± 0.14
same,promoter activity interaction Z-score,"144.2 µg/ml, genetic background: wild type",-0.399 ± 0.038
same,promoter activity interaction Z-score,"144.2 µg/ml, genetic background: ΔmarA",-0.0772 ± 0.21
same,promoter activity interaction Z-score,"144.2 µg/ml, genetic background: Δrob",-0.448 ± 0.17
same,promoter activity interaction Z-score,"144.2 µg/ml, genetic background: ΔsoxS",-0.258 ± 0.0049
